From PubChem BioAssay (NCATS)
Inconclusive results are not listed. A call without a number means that no potency is given here. Values without a mark were called inactive. Activity calls are given as the source filed them. The call rests on the fitted dose curve; in most records, active means well fitted activation curve with a large enough effect; inconclusive means small, poorly fitted or top-dose-only effect; inactive means flat fitted curve, though single readings scatter. Bridge positions count the residues as written; N and C are the ends. Square brackets hold non-standard residues; d marks the D form. Side chains are listed from the residue outwards. Peptide text beside a SMILES is read from it. * marks the point of attachment. Phg(4-OMe) = COc1ccc([C@H](N)C(=O)O)cc1; d(aIle) = CC[C@H](C)[C@@H](N)C(=O)O; d(aThr) = C[C@@H](O)[C@@H](N)C(=O)O; NMeF = CN[C@@H](Cc1ccccc1)C(=O)O; Isobutyryl = CC(C)C(=O)*

Test: HEK293 24hr Apoptosis Induction qHTS against the NCATS CANVASS Library (AID 1347359)
Details: HEK293 caspase-3/7 activation, Caspase-Glo luminescence; series mostly up to 46.1 µM
How it was run: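 HEK293 cells (500/well, DMEM + 10% FBS) were exposed to compounds in an 11-point series for 24 hours at 37 degrees C, then caspase-3/7 activity was read by Caspase-Glo DEVD luciferase luminescence after 15 min.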

SMILES | Potency | activation
Cc1occ2c1C(=O)c1c(cc(O)c(O)c1O)C2=O | inactive | –
O=C1CC2OCC=C3CN4C5CC3C2[C@@H]2N1c1ccccc1[C@]52C[C@@H]4C1=C[C@H]2C3CC4N(CC[C@@]45c4ccccc4N(C1=O)[C@@H]25)C/C3=C/CO (stereo partly specified) | inactive | –
CCC(=O)CCCCC[C@@H]1NC(=O)[C@H]2CCCCN2C(=O)[C@H](C(C)C)NC(=O)[C@H](Cc2cn(OC)c3ccccc23)NC1=O | inactive | –
C/C(=C\[C@H](C)C(=O)CCCC1CC(=O)NC(=O)C1)[C@@H]1OC(=O)/C=C/CC/C=C/[C@H](O)[C@@H](O)[C@@H]1C | inactive | –
C/C=C(/C)c1c(Cl)c(O)c(C)c2c1Oc1c(Cl)c(O)c(Cl)c(C)c1C(=O)O2 | inactive | –
C=C[C@@]1(C)CC[C@@H]([C@H](C)C(=O)/C=C/C(C)(C)O)O1 | inactive | –
C=CC(CCCCC)C1C(=O)NC(=O)C1C(=O)C1C(/C=C/C)C=CC2CC(C(=O)O)CC(C)C21 (stereo unspecified) | inactive | –
C=C1CC[C@@H](O[C@H]2C[C@@](O)([C@H](C)NC(=O)c3[nH]c(C)c(Cl)c3Cl)[C@H](O)[C@@H](C)O2)[C@@H]2C=C[C@H](C)C(/C(O)=C3/C(=O)[C@H](C(C)C)N([C@@H]4O[C@H](C)[C@H](OC(N)=O)[C@H](OC(C)=O)[C@@H]4OC)C3=O)[C@@H]12 (stereo partly specified) | inactive | –
COc1ccc([C@@H]2CC(=O)c3c(cc(O)c(C/C=C(\C)CCC=C(C)C)c3O)O2)cc1 | – | 2.74% [at 9.19 µM]
O=c1cc(-c2ccc(O)c(O)c2)oc2cc(O[C@@H]3O[C@H](CO)[C@@H](O)[C@H](O)[C@H]3O)cc(O)c12 | inactive | –
CC[C@H](C)[C@H]1NC(=O)[C@@H](NC(=O)C(C)C)[C@@H](C)OC(=O)[C@H](COC(=O)CNC(C)=O)NC(=O)[C@@H]([C@@H](C)O)NC(=O)[C@H](Cc2ccccc2)N(C)C(=O)[C@H](c2ccc(OC)cc2)NC1=O (Isobutyryl-T[d(aIle)][Phg(4-OMe)][NMeF][d(aThr)]S([Gly-Ac]); ester 1-C) | inactive | –
C[n+]1cc2cc(C(N)=O)[nH]c3c(=N)c(Cl)c(N)c1c23 | inactive | –
C/C1=C/[C@@H](C)[C@H](O)[C@@H](O)/C=C/CC/C=C/C(=O)O[C@@H]1[C@H](C)C(=O)CCCC1CC(=O)NC(=O)C1 | inactive | –
CC(=O)Oc1cc2c(c(OC(C)=O)c1C1CCc3cc(Cl)c(Cl)n31)C(=O)n1c-2cc(Cl)c1Cl (stereo unspecified) | inactive | –
COc1ccc2[nH]c3c(c2c1)CCN1C[C@H]2C[C@@H](OC(=O)c4cc(OC)c(OC)c(OC)c4)[C@H](OC)[C@@H](OC)[C@H]2C[C@H]31 | inactive | –
O[C@H]1c2ccccc2-c2c3c(cc4c2[C@@H]1NCC4)OCO3 | inactive | –
CC(C)=CC[C@H]1C[C@@]2(CC=C(C)C)C(=O)[C@](CC=C(C)C)(C(=O)C(C(=O)c3ccccc3)=C2O)C1(C)C | inactive | –
C[C@]12CC[C@]3(C1)[C@H](CC2=O)C[C@@H](OC(=O)c1ccccc1)[C@H]1[C@](C)(C(=O)O)CCC[C@@]13C | inactive | –

SMILES | Potency | activation
CC(=O)O[C@H]1c2ccccc2-c2c3c(cc4c2[C@@H]1N(C(C)=O)CC4)OCO3 | inactive | –
C=C[C@](Cl)(CBr)CCC=C(C)C | inactive | –
C=C1CC[C@@H](Br)C(C)(C)[C@]12CC=C(C)C(=O)C2 | inactive | –
COc1cc2c(cc1OC)[C@@H](c1ccc3c(c1)OCO3)C(C)C(C)C2=O (stereo partly specified) | inactive | –
C[C@H]1C=C[C@H]2CCCC[C@@H]2[C@H]1C(=O)[C@H]1CC2=C(C(=O)O)CCN2C1=O | inactive | –
C/C(=C\[C@H](C)C(=O)/C=C/CC1CC(=O)NC(=O)C1)[C@@H]1OC(=O)/C=C/CC/C=C/C[C@@H](O)[C@@H]1C | inactive | –
CC(C)[C@]12CC[C@@]3(C)[C@H](C)CC[C@H](O)[C@@]3(CC1)c1cc3c(cc12)[nH]c1ccccc13 | inactive | –
CC(C)=CCC[C@]12c3cc4c(cc3CC[C@@]1(C)[C@H](C)CC[C@@H]2O)[nH]c1ccccc14 | inactive | –
Oc1ccc(C2Oc3cc(O)c4c(c3[C@@H]2c2cc(O)cc(O)c2)[C@H]2C(c3ccc(O)cc3)c3c(O)cc5c(c3[C@H]2C4c2ccc(O)cc2)[C@H](c2cc(O)cc(O)c2)C(c2ccc(O)cc2)O5)cc1 (stereo partly specified) | inactive | –
COc1cc(O)c(C(=O)[C@@H]2[C@H](CC=C(C)C)C(C)=CC[C@H]2c2ccccc2)c(O)c1 | inactive | –
C=C(C)CC[C@H](Cc1c(O)cc(O)c2c1O[C@H](c1ccc(O)cc1)CC2=O)C(=C)C | inactive | –
C=CC(CCCCC)C1C(=O)NC(=O)C1C(=O)C1C2C(C)CC(C(=O)O)CC2CC1(O)C(=O)/C=C/C (stereo unspecified) | inactive | –
C[C@]12CCC[C@](C)(C(=O)O)[C@@H]1CC[C@@]1(C)c3cocc3CC[C@H]21 | inactive | –
COc1c(O)cc2c(c1O)C(=O)c1c(coc1C)C2=O | inactive | –
CC(C)C[C@@H]1c2c(O)c(C=O)c(O)c(C=O)c2O[C@]2(C)C=C[C@@H](C(C)C)C[C@H]12 | inactive | –
COc1cc2c(c(O)c1O)C(=O)c1c(coc1C)C2=O | inactive | –
CO[C@H]1[C@@H](OC(=O)/C(C)=C\[C@@H]2O[C@@H]2[C@H]2O[C@H]2C)[C@H](O)[C@H](OCC23C[C@@H]4[C@H](C)CC[C@H]4C4(C=O)CC2C=C(C(C)C)C34C(=O)O)O[C@@H]1C (stereo partly specified) | inactive | –
C/C=C/C1C=CC2CC(C)CC(C)C2C1C(=O)CC(=O)NC(CO)C/C=C/CCCCC (stereo unspecified) | inactive | –
